Autofluor 339 = intrinsic fluorescence of library compounds, ex339/em460 – biochemical, MLSMR library, data from DPM-DC assay, artefact control, profiling panel. compound autofluorescence, ex339/em460 nm, NADH buffer; active compounds read high; 1 = no-compound wells, NADH background. fluorescence fold increase at 10 µM. actives 5.5% (n = 65,000). AID 709;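 active means at 10 µM, mean starting fluorescence two-fold or more over control wells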;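 further: signal is the first read of a kinetic run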
Abs 340nm = compound absorbs light at 340 nm; fold change at 10 µM; 65,000 tested, under 10 active; compound absorbance at 340 nm, fold over control;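 active means at 10 µM dose, initial 340 nm absorbance at least 2 fold that of control wells; inactive means change under 2 fold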;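 further: initial absorbance extrapolated from kinetic A340 decline of NADH oxidation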
Spn PMK inh = inhibitors of Streptococcus pneumoniae phosphomevalonate kinase. inhibition, % at 10 µM. purified PMK, PK/LDH-coupled NADH absorbance 340 nm. actives 0.49% (n = 65,000). AID 539;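 active means top-ranked compounds by inhibition in the single 10 µM screen, taking a fixed number of the strongest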
DPM-DC inhibit = blocks S. pneumoniae diphosphomevalonate decarboxylase; AID 556; purified DPM-DC, PK/LDH coupled NADH fluorescence; calls only at 10 µM; actives 0.49% (n = 65,000);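 active means the 320 compounds with the highest percent inhibition in the single-dose primary screen, excluding strongly autofluorescent ones, cut at about 32% in these data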;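 further: kinetic rate of NADH fluorescence loss reporting ADP formed by the decarboxylase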
MK inhibit = inhibitors of Streptococcus pneumoniae mevalonate kinase; purified MK, PK/LDH-coupled NADH absorbance 340 nm; inhibition, % at 10 µM; actives 0.48% (n = 65,000); AID 555;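 active means ranked among the strongest by inhibition in the single 10 µM screen, a fixed top-ranked set picked for dose follow-up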
NADH coupling = inhibition of NAD/NADH coupling enzymes, library profiling. actives 0.02% (n = 65,000). coupled PK/LDH NADH assays, four targets. IC50, µM (titrated, usually from 10 µM). AID 774;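 active means single-dose screening hits from any of four coupled enzyme assays that gave an IC50 when retested across doses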;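 further: the DPM-DC format reads NADH fluorescence rather than 340 nm absorbance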
A number is an active result; – = inactive; · = no result shown; + = active, no number. Hits are enriched below; roughly 6.3% of the tested compounds scored in any of these assays.

SMILES	Autofluor 339	Abs 340nm	Spn PMK inh	DPM-DC inhibit	MK inhibit	NADH coupling
O=C(Nc1cccc(Cl)c1)Nc1ccc2c(c1)OCO2	–	–	–	–	–	–
CN1CCc2c(n(CC(O)CN3C(=O)c4ccccc4S3(=O)=O)c3ccccc23)C1=O (configuration not stated)	–	–	–	–	–	–
CCCCNC(=O)c1cc2c(=O)n3cccc(C)c3nc2n(Cc2ccncc2)c1=N	3.7	–	–	·	–	–
COc1ccc(C)cc1NC(=O)c1cc2cc3ccc(C)cc3nc2o1	3.99	–	–	·	–	–
O=C(NCC1CCS(=O)(=O)C1)NCC1CCS(=O)(=O)C1 (configuration not stated)	–	–	–	–	–	–
Cc1nc2[nH]c(=O)c3c(n2n1)NC1=C(C(=O)CC(C)(C)C1)C3c1ccc(F)cc1 (configuration not stated)	3.8	–	–	·	–	–
COCCn1nnnc1C(c1ccccc1OC)N1CCc2ccccc2C1 (configuration not stated)	–	–	–	–	–	–
Cn1c(-c2ccc(CN3CCCCC3)o2)nc2ccccc21	2.1	–	–	–	–	–
C=CCNc1oc(-c2ccc(OC)cc2)nc1C#N	3.7	–	–	·	–	–
CCOC(=O)c1c(C)c(C(=O)NCc2ccc3c(c2)OCO3)c(C)n1C	–	–	–	–	–	–
O=C(OCCN1C(=O)c2ccccc2C1=O)c1cc(=O)[nH]c2ccccc12	–	–	–	–	–	–
CCn1c(=O)cc(SCC(=O)NCCCN2CCN(c3ccccc3F)CC2)c2ccccc21	–	–	–	–	–	–
Cc1c(NC(=O)COC(=O)Cc2ccc(Cl)cc2)c(=O)n(-c2ccccc2)n1C	–	–	–	–	–	–
O=C1CCCC2=C1C(c1ccco1)Nc1ccc3ccccc3c12 (configuration not stated)	2.2	–	–	·	–	–
CCCN(CCC)CCCNC(=O)c1cn(CCOC)c(=O)c2c1c1ccccc1n2C	3.5	–	–	–	–	–
c1ccc(-c2nc(Sc3ncnc4c3cnn4-c3ccccc3)n[nH]2)cc1	–	–	–	–	–	–
O=C1c2ccccc2C(=O)N1CSc1ncccn1	–	–	–	–	–	–
COc1ccc(N2C(C)=CS/C2=C(/C#N)c2nnc(N3CCOCC3)n2-c2ccccc2)cc1	–	–	74	+	78	–
Cc1ccccc1OCc1nnc2n1CC(C)S2 (configuration not stated)	–	–	–	–	–	–
COc1ccc(OC)c(NC(=O)CN2C(=O)c3ccccc3S2(=O)=O)c1	–	–	–	–	–	–
CCn1c2ccccc2c2nc3cc(OC)c(OC)cc3nc21	2.67	–	–	+	·	–
O=C(c1n[nH]c(=O)c2ccccc12)N1CCN(C2c3ccccc3-c3ccccc32)CC1	–	–	29.0	–	–	–
CCN(CC)CCOC(=O)c1cccc(Br)c1	–	–	–	–	·	–
CCOC(=O)CNc1c(-c2ccc(O)cc2)nc2ccccn12	3.69	–	–	·	–	–
Cc1cccc(OCCCCCn2ccnc2)c1	–	–	–	–	48	–
SMILES	Autofluor 339	Abs 340nm	Spn PMK inh	DPM-DC inhibit	MK inhibit	NADH coupling
COc1c(F)c(F)c(C(=O)Nc2ccc3oc(-c4ccncc4)nc3c2)c(F)c1F	–	–	–	–	–	–
Cc1cccc(-n2cnc3c(c2=O)c2nc4ccccc4nc2n3Cc2ccco2)c1	3.17	–	–	–	–	–
O=C(CSc1ncnc2c1nnn2Cc1ccccc1F)N1CCN(c2ccccc2)CC1	–	–	–	–	–	–
CCN1CCc2c(sc3c2c(NCc2ccco2)nc2nnnn23)C1	2.4	–	–	–	–	–
CCC(Sc1nccn1C)C(=O)Nc1cccc2ccccc12 (configuration not stated)	–	–	41	–	–	–
Cc1ccc(/C=C/C2=Cc3c(sc(NC(=O)CSc4n[nH]c(N)n4)c3C#N)C(C)(C)C2)o1	–	–	–	–	–	–
CCOC(=O)C(C)Sc1nc(-c2ccc(OC)cc2)nc2c1c(=O)n(C)c(=O)n2C (configuration not stated)	2.16	–	–	·	–	–
c1ccc(Cn2c(-c3ccco3)nc3nc4ccccc4nc32)cc1	3.7	–	–	·	–	–
CCOC(=O)C1CCN(Cc2ccc(OC)c(C)c2OC)CC1	–	–	–	–	48.0	–
Cc1ccc(C2C3=C(CC(C)(C)CC3=O)Nc3n[nH]c(C)c32)cc1 (configuration not stated)	4.9	–	–	·	–	–
Cc1ccnc2c(N3C(=O)C4C5C=CC(C5)C4C3=O)cccc12 (configuration not stated)	–	–	–	–	–	–
CC1CCCN(S(=O)(=O)c2cccc(-c3cn4cccnc4n3)c2)C1 (configuration not stated)	3.6	–	–	·	–	–
CCCN1C(=O)c2cc(C(=O)O)ccc2C1O (configuration not stated)	–	–	–	–	–	–
CC1(C)Cc2ccccc2-c2nnc(-c3ccccn3)n21	–	–	–	–	–	–
CN1CCCN(Cc2ccccc2C(F)(F)F)CC1	–	–	–	–	57	–
Cc1cc(OCC(=O)N(C)C)c2c(-c3ccccc3)cc(=O)oc2c1	–	–	–	–	–	–
Cc1cc(OCC(=O)C(C)(C)C)c2c(C)c(C)c(=O)oc2c1	2.1	–	–	·	–	–
COc1ccc(-c2ccc(-c3nnc(Cc4ccc(OC)c(OC)c4)o3)cc2)cc1	2.58	–	–	–	–	–
Cc1cc2c(cc1C)NC(c1cccnc1)C1=C(CC(C)(C)CC1=O)N2 (configuration not stated)	–	–	–	–	–	–
CN1CCN(c2c(F)cc3c(=O)c(C(=O)O)cn4c3c2SCC4)CC1	3.78	–	–	·	–	–
COC(=O)c1ccc(OC(=O)c2ccco2)cc1	–	–	–	–	–	–
CCOc1nc(-c2ccc(OC)cc2)ccc1-c1noc(C)n1	3.84	–	–	·	–	–
O=c1cc(-c2ccccc2)c2ccc(O)c(CN3CCCCC3)c2o1	2.4	–	–	–	–	–
CCn1c(=O)c2cc(C(=O)NCCN3CCOCC3)sc2c2ccccc21	2.1	–	–	·	–	–
Cc1cccc2cc3c(NC(=O)CC(C)C)nn(C)c3nc12	2.9	–	–	–	–	–
SMILES	Autofluor 339	Abs 340nm	Spn PMK inh	DPM-DC inhibit	MK inhibit	NADH coupling
CSc1ccc(N2C(=O)NC3(CCCCC3)C2=O)cc1	–	–	–	–	–	–
CC(=O)NCc1ccc(C(=O)CSc2nnc(-c3ccncc3)n2Cc2ccccc2)o1	–	–	–	–	–	–
Nc1nc(N2CCCCC2)nc2ccccc12	3.89	–	–	·	–	–
CC(=O)N(Cc1cccnc1)Cc1cc2ccccc2[nH]c1=O	–	–	–	–	–	–
Cc1ccc(-c2nc3ccccc3[nH]2)s1	2.5	–	–	·	–	–
O=C(CSc1nc2[nH]ncc2c(=O)n1-c1ccccc1Br)NCc1ccco1	–	–	–	–	–	–
OCCN(CCO)c1nc(N2CCCCC2)c2nc(N(CCO)CCO)nc(N3CCCCC3)c2n1	2.25	–	–	·	–	–
